Only some compounds are listed: those with a hit (about 1.1% of all), similar ones and a draw of the others.
SRC1 inh: inhibitors of human steroid receptor coactivator 1 (SRC1); Q15788; HEK293 GAL4-SRC1 luciferase reporter, luminescence; inhibition, % at 3.6 µM; 360,000 tested, 0.12% active;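 active = inhibition above the campaign mean plus 3 SD, with each screening campaign given its own cutoff, cut at about 60% in these data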;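 also: 0% = DMSO treated cells and 100% = gossypol at 36 µM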
Target sequence (Q15788 whole entry, looked up, the tested form may be a part): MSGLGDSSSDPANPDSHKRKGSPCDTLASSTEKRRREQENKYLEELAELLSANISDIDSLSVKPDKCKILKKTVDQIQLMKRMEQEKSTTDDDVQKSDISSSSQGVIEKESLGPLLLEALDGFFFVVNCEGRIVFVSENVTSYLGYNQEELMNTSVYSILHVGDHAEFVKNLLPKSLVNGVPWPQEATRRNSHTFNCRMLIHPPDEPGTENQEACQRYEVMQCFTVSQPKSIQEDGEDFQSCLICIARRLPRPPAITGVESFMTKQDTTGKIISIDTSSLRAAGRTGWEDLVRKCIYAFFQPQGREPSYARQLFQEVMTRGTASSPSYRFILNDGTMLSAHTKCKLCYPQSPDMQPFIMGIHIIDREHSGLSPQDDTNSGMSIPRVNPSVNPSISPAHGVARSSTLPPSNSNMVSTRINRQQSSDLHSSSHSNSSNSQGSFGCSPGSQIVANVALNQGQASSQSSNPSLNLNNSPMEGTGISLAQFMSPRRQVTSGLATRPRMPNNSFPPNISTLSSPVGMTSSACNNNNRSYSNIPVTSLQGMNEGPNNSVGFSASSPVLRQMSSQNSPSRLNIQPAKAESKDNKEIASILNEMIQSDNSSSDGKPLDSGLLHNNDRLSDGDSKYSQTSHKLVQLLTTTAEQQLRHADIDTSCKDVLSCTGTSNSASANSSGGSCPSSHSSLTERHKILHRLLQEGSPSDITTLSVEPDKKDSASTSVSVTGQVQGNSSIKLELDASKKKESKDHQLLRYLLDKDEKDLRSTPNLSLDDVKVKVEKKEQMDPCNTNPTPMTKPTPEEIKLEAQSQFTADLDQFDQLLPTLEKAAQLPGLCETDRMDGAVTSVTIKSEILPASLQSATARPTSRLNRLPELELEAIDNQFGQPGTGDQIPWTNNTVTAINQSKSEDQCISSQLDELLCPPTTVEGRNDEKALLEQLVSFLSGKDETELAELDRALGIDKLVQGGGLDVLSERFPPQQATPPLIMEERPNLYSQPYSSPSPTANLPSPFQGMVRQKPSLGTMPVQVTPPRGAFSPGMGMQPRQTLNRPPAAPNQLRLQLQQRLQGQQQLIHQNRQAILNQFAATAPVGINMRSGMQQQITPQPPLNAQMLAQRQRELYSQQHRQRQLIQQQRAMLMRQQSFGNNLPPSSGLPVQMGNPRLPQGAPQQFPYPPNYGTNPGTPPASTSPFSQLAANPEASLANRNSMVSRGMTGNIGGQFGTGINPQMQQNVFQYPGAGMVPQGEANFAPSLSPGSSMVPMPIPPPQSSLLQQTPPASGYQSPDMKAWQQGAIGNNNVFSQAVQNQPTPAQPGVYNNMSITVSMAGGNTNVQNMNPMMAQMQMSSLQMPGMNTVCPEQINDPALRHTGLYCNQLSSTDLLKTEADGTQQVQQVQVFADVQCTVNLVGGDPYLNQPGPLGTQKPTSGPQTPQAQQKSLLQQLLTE
LRH-1 inv ag: suppresses constitutive activity of human LRH-1 | O00482 | HEK293T StAR-luciferase reporter, LRH-1 transfected, 24 h | inhibition, % at 3.6 µM | 360,000 tested, 0.13% active | AID 602396;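 active = inhibition above the mean inhibition of all tested compounds plus 3 SD, cut at about 73% in these data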;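 also: 0% = DMSO wells and 100% = reporter-only cells lacking LRH-1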
NCOA3 inh: human NCOA3 inhibition | Q9Y6Q9 | HEK293 GAL4-SRC3 luciferase reporter, luminescence | inhibition, % at 3.6 µM | 360,000 tested, 0.17% active | AID 588352;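 active = inhibition above a per-campaign cutoff, the mean of all compounds plus 3 SD, cut at about 60% in these data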;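 also: 0% = DMSO-treated cells and 100% = gossypol-treated cells at 36 µM; higher means less SRC3-driven luciferase light from the GAL4 reporter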
GalR3 antag: human GalR3 antagonism | 360,000 tested, 0.44% active | O60755 | AID 651719 | inhibition, % at 3 µM | HEK293 GalR3-CNG cAMP membrane potential fluorescence; galR3 body fused to GalR1 C-terminus;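 active = inhibition above the screen-wide average plus 3 SD, cut at about 13% in these data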;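 also: forskolin and galanin both at EC90 stimulate the cells; cAMP rise reported by CNG channel membrane potential dye signal; 0% = forskolin plus galanin with DMSO and 100% = forskolin alone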
SRC2 inh: inhibits human steroid receptor coactivator 2. HEK293 GAL4-SRC2 luciferase reporter, luminescence. inhibition, % at 9 µM. AID 651957. 370,000 tested, 0.17% active;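 active = inhibition above the mean inhibition of all tested compounds plus 3 SD, set per campaign, cut at about 52% in these data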;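 also: 0% = DMSO treated cells and 100% = cells given Gossypol at 36 µM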
COUP-TFII inh: inhibitors of human COUP-TFII (NR2F2) | P24468 | HEK293T NGFI-A luciferase reporter, luminescence | inhibition, % at 8.6 µM | 370,000 tested, 0.7% active;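 active = inhibition above a per-plate cutoff, mean inhibition of test wells between control levels plus 3 SD, cut at about 38% in these data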;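 also: cells cotransfected with COUP-TFII expression vector driving the NGFI-A reporter; 0% = median of COUP-TF2 test wells and 100% = reporter-only cells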
GalR3 antag conf: GalR3 (human) antagonism, confirmation. shares compounds with GalR3 antag. HEK293 GalR3 CNG cAMP biosensor, membrane potential fluorescence; galR3 fused to GalR1 carboxy tail; challenged with forskolin and galanin at EC90. inhibition, % at 3 µM. 1,600 tested, 59% active. AID 652245;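 active = inhibition above the primary screen's cutoff, the mean inhibition of all screened compounds plus 3 SD, cut at about 13% in these data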;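 also: 0% = forskolin plus galanin and 100% = forskolin alone with DMSO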
CNG parental: acts as nonspecific agonist in parental HEK-CNG cells; shares compounds with GalR3 antag; HEK293-CNG parental cells, cAMP membrane potential fluorescence; normalised: DMSO wells 0%, forskolin wells 100%; activation, % at 3 µM; 1,600 tested, 10% active; AID 652268; in the data active = activation above about 1.3%
* = called active by the depositor; / = no result given.

SMILES	SRC1 inh	LRH-1 inv ag	NCOA3 inh	GalR3 antag	SRC2 inh	COUP-TFII inh	GalR3 antag conf	CNG parental
Cc1ccc(O)c(N=Cc2cc(Cc3ccccc3)cc([N+](=O)[O-])c2O)c1	-17	10	2	13*	3	-1	10	0
COc1ccc(-c2cc(C(F)(F)F)nc(S(=O)(=O)CCCC(=O)Nc3cc(C)on3)n2)cc1OC	-27	-3	-19	18*	-20	-28	19*	1
CN(Cc1ccc2c(c1)CCCN2C)C(=O)[C@H]1O[C@@H](n2cnc3c(N)ncnc32)[C@H](O)[C@@H]1O	-35	12	-14	42*	-20	-16	85*	0
CCc1nc2ccc(C(=O)Nc3cc(-c4ccccc4)ccc3OC)cn2c1N(C)Cc1ccc(OC)cc1	-1	-11	-28	4	-8	8	/	/
Cc1nc(N2CCN(Cc3ccc(Cl)cc3)CC2)c2oc3ccccc3c2n1	-26	13	9	-2	-1	27	/	/
COc1ccc(OC)c(C2C3=C(COC3=O)Nc3cc4c(cc32)OCO4)c1 (stereo unspecified)	-25	44	11	28*	-17	-83	23*	1.4*
CCC(C(=O)Nc1ccccc1N1CCCC1)c1ccccc1F (stereo unspecified)	/	/	/	/	10	17	/	/
CCOC(=O)c1cccc(NC(=O)CN(C)S(=O)(=O)c2cc(OC)ccc2OC)c1	/	/	/	/	4	9	/	/
CCCCC[C@@H](/C=C/C1C(=O)C=C[C@H]1C/C=C\CCCC(=O)O)OC(C)=O (stereo partly specified)	-36	3	-27	100*	-8	7	98*	0
Cn1c(SCC(=O)NC2CC2)nnc1-c1cccs1	-2	4	-11	14*	1	-5	7	0
CC(=O)Nc1ccc(C(/C=C/c2ccccc2)Cc2ccccc2)cc1 (stereo unspecified)	/	/	/	/	16	-16	/	/
N#Cc1c([N+](=O)[O-])cc([N+](=O)[O-])cc1S(=O)(=O)Cc1ccccc1	-8	32	-23	64*	61*	6	25*	-1
COc1cc2c(cc1OC)-c1cc(NC3CCCCC3)nc(=O)n1CC2	-26	-2	-30	44*	-34	-39	33*	0
CCOC(=O)C1=NOC(C(=O)NCc2ccccc2)(C(=O)c2ccc(OC)cc2)C1 (stereo unspecified)	/	/	/	/	-8	-14	/	/
NC(=S)NNc1ccnc2cc(Cl)ccc12	2	16	11	0	-2	-6	/	/
CN1CCN(c2ccc3c(c2)Oc2ccccc2CN(Cc2cn(Cc4cccc(C(F)(F)F)c4)nn2)S3(=O)=O)CC1	/	/	/	/	7	1	/	/
N=c1c2c(ccn1CCCCc1ccccc1)Oc1ccc3ccccc3c1C2c1ccccc1 (stereo unspecified)	/	/	/	/	/	20	/	/
COc1ccc(S(=O)(=O)N2CCCCCC2)cc1C(=O)Nc1ccc(C(=O)N(C)C)cc1	-6	20	15	15*	-3	19	5	0
COc1ccc(-c2cc(-c3n[nH]c(=S)n3-c3cc(OC)ccc3OC)[nH]n2)cc1	-12	-13	-6	24*	-1	1	12	1
CC(=O)Nc1ccc(NC(=O)CSc2nnc(-c3ccco3)o2)cc1	1	13	-3	5	3	2	/	/
CCN(CC(=O)Nc1c(F)cccc1F)C(=O)CSCC(=O)Nc1cc(C)on1	1	-9	15	-2	24	12	/	/
COc1ccc(N(C(=O)c2snc(C(N)=O)c2N)C(C(=O)NC2CCCC2)c2ccco2)cc1 (stereo unspecified)	-12	-17	3	18*	-30	-8	0	0
COC(=O)C1CN(Cc2ccc(F)cc2)CCS(=O)(=O)N1Cc1ccc(OC)cc1 (stereo unspecified)	/	/	/	/	-10	5	/	/
COc1ccc(-n2c(SCC(=O)Nc3cc(C)c(NC(=O)c4ccccc4)cc3OC)nnc2-c2ccccc2F)cc1	/	/	/	/	23	1	/	/
CCCc1nc(NCc2ccccc2)c(C#N)c2c1CCCC2	-7	5	6	17*	10	21	4	1
SMILES	SRC1 inh	LRH-1 inv ag	NCOA3 inh	GalR3 antag	SRC2 inh	COUP-TFII inh	GalR3 antag conf	CNG parental
CC(C)(C)c1ccc(CC(=O)N2CCC2(C)C(=O)Nc2ccc3[nH]ncc3c2)cc1 (stereo unspecified)	0	-23	-2	-4	19	-2	/	/
CCN(CC)c1ccc2nc3ccccc3[n+](CC)c2c1	63*	76*	68*	/	/	/	/	/
O=C(O)c1ccc(CSc2nnc(COc3ccccc3)o2)cc1	7	7	10	-4	2	7	/	/
CC(=O)N1CCc2cc(S(=O)(=O)NCCCN3CCCCC3)ccc21	24	0	-18	-5	-16	4	/	/
COc1ccccc1Nc1ccc(NC(=O)c2cccc([N+](=O)[O-])c2C)cc1	-23	-33	-13	14*	-19	11	6	-1
CCn1c(Cc2cccs2)nnc1SCC(=O)Nc1cccc2ccccc12	/	/	/	/	-1	2	/	/
Clc1ccc(COc2cccc(CNCc3ccncc3)c2)cc1	11	45	14	32*	27	32	93*	1
COc1cc(/C=C/C2=NNC(=O)CC2)cc(OC)c1OC	-16	-6	1	20*	-62	-26	16*	0
COc1ccccc1-c1cc(C(F)(F)F)nc(S(=O)(=O)CCCC(=O)Nc2cc(C)on2)n1	-26	-6	13	0	-11	-9	/	/
COc1ccc(CCNC(=O)Cn2nc(C)c3c(C)n(-c4ccccc4)nc3c2=O)c(OC)c1	-6	-5	-8	3	-14	12	/	/
CCC(=O)Nc1cccc(-c2cn3cccc(C)c3n2)c1	-8	-62	-10	13*	-10	-3	-1	0
COc1ccc(C(=O)C(CN2CCOCC2)c2ccccc2)cc1F (stereo unspecified)	16	-14	24	28*	37	-22	1	0
CCc1cc2c(nc1CC)CCCN2S(=O)(=O)c1ccccc1	/	/	/	-7	1	14	/	/
CCOC(=O)C1=C(C)NC2=C(C(=O)CC(C)(C)C2)C1c1ccc(O)c(OCC)c1 (stereo unspecified)	2	8	13	22*	8	19	29*	0
C=CC[n+]1c(-c2ccc(OC)cc2)csc1NNC(=O)Nc1ccccc1	-60	-29	-56	-10	-39	8	/	/
COC[C@H]1CCCN1c1ccc2c(c1)O[C@H]1CCN(C1)S2(=O)=O	/	/	/	/	-27	1	/	/

Compound activity from PubChem BioAssay.
